Mtb BioA inh: inhibitors of Mycobacterium tuberculosis BioA enzyme; purified M. tuberculosis BioA enzyme, plate reader; inhibition, % at 9.99 µM; hit rate 0.096% among 360,000; in the data active means inhibition above about 40%; inconclusive means no clear call, values can overlap the other calls
Yp Topo-I inh: inhibitors of Yersinia pestis topoisomerase I; Y. pestis Topo-I cleavage product accumulation, plate reader; activity, % at 10 µM; hit rate 0.064% among 360,000; in the data active means activity above about 50%, passing the limit was not always enough; inconclusive means no clear call, values can overlap the other calls
PfHsp40 yeast: compounds rescuing yeast from Plasmodium falciparum HSP40 toxicity. hit rate 0.68% among 340,000. growth rescue, % at 12.5 µM. S. cerevisiae expressing PfHsp40, growth rescue, ATP luminescence; in the data active means growth rescue above about 28%, passing the limit was not always enough; inconclusive means no clear call, values can overlap the other calls;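 further: yeast W303a lacking pdr1 and pdr3 grown in galactose medium; growth measured after three days at 30 °C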
PrP 5UTR inh: inhibition of PrP 5' UTR reporter expression; AID 488862; inhibition, % (test concentration not listed); cell-based PrP 5' UTR mRNA reporter, plate reader; hit rate 0.35% among 340,000; in the data active means inhibition above about 52%; further: 0 = median of the neutral control wells
TcdB inh: blocks C. difficile toxin B glycohydrolase activity; TcdB glycohydrolase enzymatic assay, plate reader; hit rate 0.24% among 350,000; AID 652162; inhibition, % at 9.99 µM; P18177; in the data active means inhibition above about 10%
FadD28 FP inh: M. tuberculosis FadD28 bisubstrate binding inhibition. inhibition, % at 12.5 µM. hit rate 0.22% among 360,000. FadD28 bisubstrate probe binding, fluorescence polarization. AID 588549; in the data active means inhibition above about 8.5%, passing the limit was not always enough; inconclusive means no clear call, values can overlap the other calls
Numbers without * were called inactive; u = inconclusive; x = not tested or not shown. An excerpt weighted towards active compounds, which were near 1.2% of everything screened.

SMILES	Mtb BioA inh	Yp Topo-I inh	PfHsp40 yeast	PrP 5UTR inh	TcdB inh	FadD28 FP inh
O=C(N/N=C/C(Cl)=C/c1ccc([N+](=O)[O-])cc1)C(=O)Nc1ccc(C(=O)O)cc1	x	3	85*	-7	1	-1
CC(=O)Nc1ccc(C=NNc2ccc(S(=O)(=O)Nc3ccccc3C(=O)O)cc2[N+](=O)[O-])cc1	7	-3	8	-5	1	28*
O=C(Nc1ccccc1F)N[C@H]1CC[C@H](CCNS(=O)(=O)c2ccc(Cl)cc2)O[C@@H]1CO	-1	x	x	x	1	x
O=C(CN1CC(=O)Nc2ccccc21)Nc1ccc(F)c(F)c1	x	0	43*	-15	0	-4
O=C(CNS(=O)(=O)c1ccc([N+](=O)[O-])cc1)N/N=C/c1ccc(O)cc1O	-2	-4	0	x	-33	22*
CSC1=N/C(=C\c2ccccc2)C(=O)N1C	-4	3	40*	-13	5	-2
Cc1nc(-n2[nH]c3c(c2=O)CCCC3)[nH]c(=O)c1Cc1ccccc1	-2	7	52*	9	x	-3
CN(C)CC(=O)Nc1ccc2c(c1)[C@@H]1C[C@H](CC(=O)NCC3CC3)O[C@H](CO)[C@@H]1O2	-2	x	x	x	-3	x
CC(=O)c1c(C)[nH]c(C(=O)Nc2nc(-c3ccc(Cl)cc3)cs2)c1C	x	-12	0	-19	x	-3
CC(=O)c1c(C)[nH]c(C(=O)COC(=O)CCSc2ccccc2)c1C	0	-3	1	-11	1	-4
COc1cc(OC)cc(-c2sc3ccc(OC)cc3c2C#CC2(N)CCCCC2)c1	-1	0	34*	-11	0	-14
Cc1cc(N)n(-c2ccc(Oc3ccccc3)c(S(=O)(=O)O)c2)n1	x	10	1	-25	-1	14*
COc1ccc(CN(C)C[C@@H]2OCCCC[C@H](C)Oc3ccc(NS(=O)(=O)c4ccc(Cl)cc4)cc3C(=O)N([C@H](C)CO)C[C@@H]2C)cc1	-1	x	x	x	1	x
COc1cc2c(cc1NC(=O)C(C)Sc1ccc(NC(C)=O)cc1)oc1ccccc12 (stereo not given)	-2	20	33*	-11	x	-5
Cc1cccc(-n2c(O)c(/C=N/NC(=O)c3ccccc3Cl)c3ccccc3c2=O)n1	-1	-2	10	-8	x	1
C[C@H](CO)N1C[C@H](C)[C@@H](CN(C)C(=O)c2ccccc2)Oc2ncc(C3=CCCCC3)cc2C1=O	3	x	x	x	1	x
O=C(Cn1c(=O)oc2cc(S(=O)(=O)N3CCCC3)ccc21)Nc1cccc(C(F)(F)F)c1	2	-1	0	-7	x	11*
CC(=O)N/N=C(\C)c1ccc2c(c1)OCCO2	x	-1	0	-9	1	-1
COc1ccc(NC(=O)Nc2ccc3c(c2)C(=O)N([C@@H](C)CO)C[C@H](C)[C@H](CN(C)C(=O)CCCN(C)C)OCCCC[C@H](C)O3)cc1	5	x	x	x	0	x
CCCCCCCCCCCCCCCC(=O)OC(CC(=O)O)C[N+](C)(C)C (stereo not given)	18	17	125*	-55	2	17*
COC(=O)COc1ccc(C)cc1-n1nc2ccccc2n1	-1	4	44*	-13	-1	-1
CCOC(=O)c1sc2nc(CC(=O)OC)nc(NCCN3CCOCC3)c2c1C	-1	8	1	-25	x	-1
CC(=O)Nc1ccc(/C=N\NC(=O)CNS(=O)(=O)c2ccc([N+](=O)[O-])cc2)cc1	0	-12	1	-22	1	9.3*
S=c1nc(-c2cccc(Cl)c2)[nH][nH]1	x	4	-1	-37	14*	-3
N#C/C(=C(/O)COc1ccccc1)c1nnc2n1CCCCC2	x	-6	31*	-14	0	-3
SMILES	Mtb BioA inh	Yp Topo-I inh	PfHsp40 yeast	PrP 5UTR inh	TcdB inh	FadD28 FP inh
COCC1=C([C@H](O)c2ccccc2)[C@H](CO)n2c(=O)n(-c3ccccc3)c(=O)n2C1	x	x	x	x	-1	x
O=[N+]([O-])c1ccc(/C=N/NC(=S)Nc2ccc(Cl)cc2Cl)s1	0	-13	240*	-24	1	-3
O=C([C@@H]1[C@@H](CO)[C@@H]2Cn3c(cccc3=O)[C@@H]2N1C(=O)CC1CC1)N1CCCCC1	-2	x	x	x	1	x
Cn1c(=O)[nH]c(=O)c2c1nc(Br)n2Cc1ccc(Cl)cc1	1	5	x	x	-4	-3
CCN(CC)c1ccc2nc3ccc(N)cc3[n+](-c3ccccc3)c2c1	22	534*	0	-19	5	48*
Cc1cc(/C=C2\SC(=S)NC2=O)c(C)n1-c1cccc(O)c1	x	-6	240*	-46	1	17*
CCc1ccccc1NC(=O)CN(C)C(=O)CSc1nnc(Nc2cccc(C)c2C)s1	-1	37	1	-23	x	29*
Cc1ccc(-c2[nH]c3cc(C(N)=O)ccc3c(=O)c2O)cc1	-3	-2	44*	-18	0	-3
CCCCCc1ccc(OCCCC[n+]2ccc(C)cc2)c(CCCCC)c1	x	-1	0	-3	4	-9
Cc1noc(C)c1NC(=O)N(C)C[C@H]1Oc2ccc(NS(=O)(=O)c3cccs3)cc2CC(=O)N([C@H](C)CO)C[C@@H]1C	-3	x	x	x	x	x
CC(C)[C@H]1COCc2cn(nn2)CC[C@H](Cc2ccccc2)C(=O)N1	x	x	x	x	0	x
CCC(=O)Nc1ccc2c(c1)OC[C@@H](C)N(CC1CCCCC1)C[C@@H](C)[C@@H](OC)CN(C)C2=O	0	x	x	x	x	x
O=C(O)c1cccc(NC(=S)N/N=C/c2ccccc2OCc2ccc(Br)cc2)c1	x	7	0	-22	0	-19
c1c[nH]c(CN2CCN(Cc3ncc[nH]3)CC2)n1	0	1	384*	-16	3	0
C[C@@H]1CN([C@@H](C)CO)C(=O)c2cc(NC(=O)CCC(F)(F)F)ccc2O[C@@H](C)CCCCO[C@H]1CN(C)C(=O)CCC(F)(F)F	-2	x	x	x	0	x
COc1ccc(/C=N/Nc2nnc(C)n2N)cc1OC(C)=O	0	-9	-1	-17	0	x
O=C(C[C@@H]1C[C@H]2c3cc(NC(=O)Nc4ccccc4)ccc3O[C@H]2[C@@H](CO)O1)NCC(F)(F)F	-2	x	x	x	0	x
Cc1noc(C)c1NC(=O)Nc1ccc2c(c1)C(=O)N([C@@H](C)CO)C[C@@H](C)[C@@H](CN(C)S(=O)(=O)c1ccc(F)cc1)OCCCC[C@@H](C)O2	0	x	x	x	1	x
C[C@@H]1CN([C@@H](C)CO)S(=O)(=O)c2ccc(-c3ccccc3)cc2O[C@@H]1CN(C)C(=O)Cc1ccccc1	0	x	x	x	2	x
O=C(O)c1ccc2c(c1)C1C=CCC1C(c1cc3c(cc1Br)OCO3)N2 (stereo not given)	x	0	65*	-21	0	5
C[C@@H]1CCCCO[C@H](CN(C)S(=O)(=O)c2ccc(F)cc2)[C@H](C)CN([C@H](C)CO)C(=O)c2cc(NC(=O)NC3CCCCC3)ccc2O1	2	x	x	x	-1	x
Nc1ccc(C(=O)c2ccc3c(c2)OCCO3)cc1N	0	-4	0	-78	14*	-5
CC(C)(C)OC(=O)NCc1ccc(NC(=O)c2nc[nH]c2C(=O)NCCCNC(=O)c2[nH]cnc2C(=O)Nc2ccc(CNC(=O)OC(C)(C)C)cc2)cc1	-2	79*	-2	22	x	-4
CN(C)C(=O)CN1c2cccc3cccc(c23)S1(=O)=O	-1	2	-1	-24	1	-3
Cc1cnc(C(=O)OCC(=O)Nc2ccc(OCc3ccccc3)cc2)cn1	-3	4	12	-46	13*	-3
Cc1cc(NS(=O)(=O)c2ccc(Nc3nc(-c4ccc(C)c(C)c4)cs3)cc2)no1	x	-10	-1	-17	x	1

Bioassay records (PubChem)
